Results taken from ChEMBL document CHEMBL1961873, “Compounds: GSK PKIS; Assays: Nanosyn kinase panel” (2012).

Legend:
[1] = system: Tyrosine-protein kinase ABL1 (Homo sapiens), P00519 [T315I]; settings: at 1 µM
[2] = system: Tyrosine-protein kinase ABL1 (Homo sapiens), P00519 [Y253F]; settings: at 0.1 µM
[3] = system: Tyrosine-protein kinase ABL1 (Homo sapiens), P00519 [Y253F]; settings: at 1 µM
[4] = molecular target: Tyrosine-protein kinase ABL1 (Homo sapiens) (UniProt P00519); settings: at 0.1 µM
[5] = molecular target: Tyrosine-protein kinase ABL1 (Homo sapiens) (UniProt P00519); settings: at 1 µM
[6] = molecular target: ALK tyrosine kinase receptor (Homo sapiens) (UniProt Q9UM73); settings: at 0.1 µM
Chain of ALK tyrosine kinase receptor (Homo sapiens) (Q9UM73 19-1620 limits assumed): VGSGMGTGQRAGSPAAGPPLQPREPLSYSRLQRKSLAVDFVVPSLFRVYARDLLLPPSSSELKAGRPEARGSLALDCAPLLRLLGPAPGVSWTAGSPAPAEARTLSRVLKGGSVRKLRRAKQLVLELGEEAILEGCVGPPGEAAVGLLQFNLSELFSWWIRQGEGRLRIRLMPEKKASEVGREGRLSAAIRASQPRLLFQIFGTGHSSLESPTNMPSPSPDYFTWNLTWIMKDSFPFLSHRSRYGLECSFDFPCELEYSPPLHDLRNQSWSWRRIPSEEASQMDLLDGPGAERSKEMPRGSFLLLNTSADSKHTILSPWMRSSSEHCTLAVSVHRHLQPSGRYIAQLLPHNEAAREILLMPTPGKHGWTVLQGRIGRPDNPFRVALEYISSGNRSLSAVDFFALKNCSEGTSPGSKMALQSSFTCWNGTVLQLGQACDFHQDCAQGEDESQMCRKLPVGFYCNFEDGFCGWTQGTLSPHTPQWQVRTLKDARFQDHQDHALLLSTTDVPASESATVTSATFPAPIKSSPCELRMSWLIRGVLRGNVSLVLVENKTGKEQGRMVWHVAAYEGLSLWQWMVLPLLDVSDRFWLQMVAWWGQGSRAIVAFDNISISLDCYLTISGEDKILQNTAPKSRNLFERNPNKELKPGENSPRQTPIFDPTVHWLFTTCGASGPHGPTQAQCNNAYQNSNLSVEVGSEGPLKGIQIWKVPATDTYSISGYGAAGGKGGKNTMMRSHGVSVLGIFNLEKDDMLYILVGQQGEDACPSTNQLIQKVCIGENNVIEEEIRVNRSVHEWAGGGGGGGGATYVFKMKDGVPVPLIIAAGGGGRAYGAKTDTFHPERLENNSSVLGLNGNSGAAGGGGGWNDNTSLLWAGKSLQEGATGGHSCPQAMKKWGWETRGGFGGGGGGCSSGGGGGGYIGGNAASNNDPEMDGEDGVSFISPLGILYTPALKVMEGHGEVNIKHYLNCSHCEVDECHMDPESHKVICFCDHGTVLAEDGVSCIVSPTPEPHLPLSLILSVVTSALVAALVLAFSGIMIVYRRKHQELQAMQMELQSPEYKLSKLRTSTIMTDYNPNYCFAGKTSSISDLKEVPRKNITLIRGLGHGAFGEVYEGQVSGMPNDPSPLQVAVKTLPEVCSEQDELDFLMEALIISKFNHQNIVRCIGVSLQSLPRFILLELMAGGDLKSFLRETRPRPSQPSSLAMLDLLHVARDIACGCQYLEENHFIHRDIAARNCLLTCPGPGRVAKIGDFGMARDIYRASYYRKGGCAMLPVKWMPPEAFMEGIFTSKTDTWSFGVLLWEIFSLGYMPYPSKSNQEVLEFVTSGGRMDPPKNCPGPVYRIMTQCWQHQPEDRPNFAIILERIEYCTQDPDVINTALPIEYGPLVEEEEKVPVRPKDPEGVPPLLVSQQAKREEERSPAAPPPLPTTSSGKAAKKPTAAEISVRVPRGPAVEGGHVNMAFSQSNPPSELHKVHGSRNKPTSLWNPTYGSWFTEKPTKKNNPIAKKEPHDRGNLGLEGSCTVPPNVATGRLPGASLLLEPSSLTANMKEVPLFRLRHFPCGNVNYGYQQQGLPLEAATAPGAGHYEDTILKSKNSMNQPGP

[7] = molecular target: ALK tyrosine kinase receptor (Homo sapiens) (UniProt Q9UM73); settings: at 1 µM
[8] = molecular target: Tyrosine-protein kinase ABL2 (Homo sapiens) (UniProt P42684); settings: at 0.1 µM
Chain of Tyrosine-protein kinase ABL2 (Homo sapiens) (P42684 whole entry): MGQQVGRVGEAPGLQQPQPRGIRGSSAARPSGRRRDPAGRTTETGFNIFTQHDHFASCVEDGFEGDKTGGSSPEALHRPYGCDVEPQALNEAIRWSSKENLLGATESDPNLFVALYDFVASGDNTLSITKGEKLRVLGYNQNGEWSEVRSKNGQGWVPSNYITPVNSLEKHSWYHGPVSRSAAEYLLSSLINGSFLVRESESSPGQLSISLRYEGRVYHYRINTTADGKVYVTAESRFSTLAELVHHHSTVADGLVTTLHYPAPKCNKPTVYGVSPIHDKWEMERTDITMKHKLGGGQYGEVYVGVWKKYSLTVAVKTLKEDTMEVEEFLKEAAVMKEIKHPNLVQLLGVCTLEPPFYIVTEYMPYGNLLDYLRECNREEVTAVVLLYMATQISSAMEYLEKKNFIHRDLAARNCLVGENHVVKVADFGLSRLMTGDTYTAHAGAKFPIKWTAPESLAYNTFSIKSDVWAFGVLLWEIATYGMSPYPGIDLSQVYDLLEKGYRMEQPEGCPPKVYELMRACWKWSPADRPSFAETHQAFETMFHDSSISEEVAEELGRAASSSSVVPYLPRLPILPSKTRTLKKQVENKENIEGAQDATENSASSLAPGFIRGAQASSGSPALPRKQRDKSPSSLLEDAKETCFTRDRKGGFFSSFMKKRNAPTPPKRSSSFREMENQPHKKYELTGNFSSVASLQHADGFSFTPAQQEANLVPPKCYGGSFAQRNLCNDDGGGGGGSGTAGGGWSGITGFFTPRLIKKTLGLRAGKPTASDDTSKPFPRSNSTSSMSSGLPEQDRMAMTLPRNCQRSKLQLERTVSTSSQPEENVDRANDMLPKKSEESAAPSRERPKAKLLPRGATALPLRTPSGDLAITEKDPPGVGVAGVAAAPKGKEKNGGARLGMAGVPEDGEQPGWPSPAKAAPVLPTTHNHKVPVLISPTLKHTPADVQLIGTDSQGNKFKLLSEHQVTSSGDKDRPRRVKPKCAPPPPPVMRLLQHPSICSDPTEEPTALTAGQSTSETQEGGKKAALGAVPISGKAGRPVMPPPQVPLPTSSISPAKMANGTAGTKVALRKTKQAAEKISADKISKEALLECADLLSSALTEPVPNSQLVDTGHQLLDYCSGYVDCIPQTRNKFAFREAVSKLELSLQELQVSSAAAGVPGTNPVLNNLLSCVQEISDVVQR

[9] = molecular target: Tyrosine-protein kinase ABL2 (Homo sapiens) (UniProt P42684); settings: at 1 µM
[10] = molecular target: Tyrosine-protein kinase receptor UFO (Homo sapiens) (UniProt P30530); settings: at 0.1 µM;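 further: values are mean percent inhibition of AXL from the GSK PKIS screen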
Chain of Tyrosine-protein kinase receptor UFO (Homo sapiens) (P30530 whole entry): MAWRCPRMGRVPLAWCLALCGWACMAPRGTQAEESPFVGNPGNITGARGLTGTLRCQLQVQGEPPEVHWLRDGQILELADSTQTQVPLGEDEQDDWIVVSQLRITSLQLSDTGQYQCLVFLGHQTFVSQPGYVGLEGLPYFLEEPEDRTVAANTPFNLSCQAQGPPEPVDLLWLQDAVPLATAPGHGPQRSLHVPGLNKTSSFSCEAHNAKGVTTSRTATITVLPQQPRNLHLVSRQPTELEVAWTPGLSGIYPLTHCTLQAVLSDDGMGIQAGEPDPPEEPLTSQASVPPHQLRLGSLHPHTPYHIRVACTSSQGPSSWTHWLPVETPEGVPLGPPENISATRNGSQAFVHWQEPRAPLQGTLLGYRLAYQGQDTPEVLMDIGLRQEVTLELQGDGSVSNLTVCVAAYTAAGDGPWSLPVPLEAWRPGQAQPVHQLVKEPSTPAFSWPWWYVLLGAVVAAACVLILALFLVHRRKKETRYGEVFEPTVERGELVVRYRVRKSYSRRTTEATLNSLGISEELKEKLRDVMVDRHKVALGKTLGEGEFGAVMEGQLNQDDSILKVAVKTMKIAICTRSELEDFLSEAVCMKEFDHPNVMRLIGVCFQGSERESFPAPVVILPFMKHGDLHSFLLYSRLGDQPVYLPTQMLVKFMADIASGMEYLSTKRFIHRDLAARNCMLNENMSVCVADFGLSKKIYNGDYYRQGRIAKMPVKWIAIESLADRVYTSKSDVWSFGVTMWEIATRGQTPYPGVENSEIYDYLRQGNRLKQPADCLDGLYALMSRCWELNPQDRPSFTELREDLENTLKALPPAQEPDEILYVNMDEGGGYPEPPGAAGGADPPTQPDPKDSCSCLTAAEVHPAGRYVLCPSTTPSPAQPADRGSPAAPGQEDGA

SMILES	inhibition [1]	inhibition [2]	inhibition [3]	inhibition [4]	inhibition [5]	inhibition [6]	inhibition [7]	inhibition [8]	inhibition [9]	inhibition [10]
CCn1c(-c2nonc2N)nc2c(C#CCN)ncc(OCCCN)c21	1.94%	-2.47%	-2.94%	1.03%	2.03%	-6.6%	-0.9%	-2.47%	-0.76%	7.73%
NC(=O)c1sc(-n2cnc3cc(C(F)(F)F)ccc32)cc1OCc1ccccc1Br	1.66%	4.14%	4.68%	3.16%	3.85%	1.22%	1.22%	2.86%	4.58%	-0.22%
Nc1nonc1-c1nc2cnccc2n1C1CCCCC1	-0.01%	-0.51%	2.63%	-0.08%	7.12%	-2.37%	2.16%	1.35%	3.74%	4.13%
COc1cccc(-n2ncc3c(N/N=C/c4ccncc4)ncnc32)c1	85.2%	84.5%	94.9%	69.3%	89%	3.94%	7.96%	47.8%	82.8%	-5.41%
COc1cc(C=NNc2ncnc3c2cnn3Cc2ccccc2)ccc1O	61.6%	52.2%	90.8%	40.6%	71.9%	-4.96%	-2.43%	20.3%	49.2%	5.07%
CCn1c(-c2nonc2N)nc2c(C#CC(C)(C)O)ncc(OCC3CCNCC3)c21	4.1%	2.44%	5.73%	-2.19%	2.09%	-2.65%	0.19%	-1.08%	-2.22%	-2.5%
Cc1cc(-c2ccco2)cc(C)c1/C=C/c1cncc(-c2nn[nH]n2)c1	2.45%	1.92%	4.15%	2.83%	4.58%	2.41%	2.74%	2.77%	8.69%	0.06%
Fc1ccc(-c2ncn(C3CCNCC3)c2-c2ccnc(Oc3ccccc3)n2)cc1	-0.9%	1.35%	2.58%	-2.46%	-4.75%	-2.73%	-0.15%	-2.93%	-3.16%	-4.72%
CCn1c(-c2nonc2N)nc2c(C#CC(C)(C)O)ncc(OC[C@@H]3CCCN3)c21	0.65%	0.65%	-0.13%	1.81%	-0.45%	-0.46%	1.45%	1.42%	2.28%	0.65%
COc1cccc(COc2cc(-n3cnc4ccccc43)sc2C(N)=O)c1	0.66%	-1.91%	2.67%	-2.41%	0.81%	-0.33%	2.9%	-0.24%	0.86%	0.14%
NS(=O)(=O)c1ccc(N/C=C2\C(=O)Nc3ccc4ncsc4c32)cc1	41.1%	5.62%	32.9%	8.9%	32.9%	4.55%	15.1%	5.92%	21.8%	-3.83%
NS(=O)(=O)c1ccc(-c2ccc3c(NC(=O)C4CC4)n[nH]c3c2)cc1	15.1%	4.41%	8.81%	8.32%	14.2%	2.73%	3.11%	6.43%	7.09%	-4.27%
CCn1c(-c2nonc2N)nc2c(C#CC(C)(C)O)nc(O[C@@H](CN)c3ccccc3)cc21	4.28%	-0.01%	0.57%	0.27%	5.55%	0.41%	19.6%	1.15%	6.91%	1.96%
COc1cc2c(cc1Nc1nc(Nc3ccsc3C(N)=O)c3cc[nH]c3n1)N(C(=O)CN(C)C)CCC2	2.06%	1.77%	5.17%	1.69%	3.88%	83.9%	85.4%	5.49%	8.21%	22.9%
